The list is not random: actives were taken first. Their share in the collection is about 19%.
SARS PLP yeast: inhibitors of SARS-CoV papain-like protease in yeast | S. cerevisiae expressing SARS-CoV PLpro, growth rescue | Potency, µM (top dose mostly 32.9 µM), most hits filed as activators | 0.19% of 330,000 active | AID 485353; calls by dose curve; also: nearly all actives have a fitted effect of over 55% in size
Cycloheximide cs: counter-screen for Shiga toxin inhibitors: cycloheximide protein synthesis inhibition; max response, %; cell reporter, cycloheximide protein synthesis inhibition counterscreen; AID 2314; 12% of 300,000 active; in the data active = max response mostly above about 13%, no sharp cut-off; inactive = mostly below about 14%; also: read at 38.3 µM for the half of the compounds with a filed dose
Pf growth 48h: P. falciparum growth inhibition at 48 hours (one generation) | P. falciparum luciferase growth in erythrocytes, 48 h | Potency, µM (top dose mostly 28.7 µM), actives largely listed as inhibitors | 5.9% of 310,000 active | AID 504832
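Parasite viability was followed by luminescence of a genomically integrated firefly luciferase. Cultures held 0.1% parasitemia at 2% hematocrit (final), incubated under 5% CO2 at 37 C.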
Shiga inhibitor: Shiga toxin inhibition; Vero cells, Shiga toxin protein synthesis inhibition reporter; inhibition, % at 38.7 µM; 9.2% of 290,000 active; AID 2315; in the data active = inhibition mostly above about 28%, no sharp cut-off; inactive = mostly below about 43%
Pf growth 96h: P. falciparum growth inhibition at 96 hour, primary screen for plastid delayed-death inhibitors | P. falciparum luciferase reporter growth, 96 h | Potency, µM (series often up to 28.7 µM), usual class: inhibitors | 6.9% of 320,000 active
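Cell-based qHTS: luciferase-tagged P. falciparum in erythrocytes (2% hematocrit, 0.05% parasitemia final) incubated with compounds for 96 hours, 37 C, 5% CO2; luciferase detection reagent then added and luminescence measured.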
AMA1 RON2 block: disrupts binding of P. falciparum AMA1 to RON2 | 0.2% of 360,000 active | Potency, µM (titrated, usually from 58.2 µM), hits mostly inhibitors | AlphaScreen AMA1-biotinylated RON2 peptide binding; also: nearly all actives have a fitted effect of over 45% in size
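AMA1 (3D7) with his tag at 25 nM final met compounds first, then biotinylated RON2 peptide at 25 nM; detection used donor plus acceptor beads, 10 µg/mL apiece, read by AlphaScreen after 30 min at room temperature.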
Each line names hits and unclear results; the compound was inactive in the other large screens. Unless noted, calls follow the shape of the dose curve; as a rule, active = well fitted curve in the direction sought with a large enough effect; inconclusive = small, poorly fitted or top-dose-only effect, or another doubt; inactive = no such curve, though single readings can be large; an effect the other way counts as inactive or inconclusive.

COc1cc(/C=N/NC(=O)C2c3ccccc3Oc3ccccc32)ccc1O	Pf growth 48h inconclusive, Pf growth 96h 13.1µM
CCOc1ccccc1NC(=O)Nc1ccc2c(c1)OCO2	Cycloheximide cs 36.6, Shiga inhibitor 37.6
Clc1ccc2nc(CSc3nncn3-c3ccccc3)cn2c1	none
CC(C)(C)NC(=O)C1CC1(c1ccccc1)c1ccccc1 (stereo not given)	Pf growth 96h inconclusive
Cc1cc(C)c2c(CN3CCCCCCC3)cc(=O)oc2c1	none (no result: SARS PLP yeast, Cycloheximide cs, Pf growth 48h, Shiga inhibitor, Pf growth 96h)
Cc1cccn2c(=O)c3cc(C(=O)NCc4ccco4)c(=N)n(CCOCCO)c3nc12	Pf growth 48h 1.5µM, Pf growth 96h inconclusive
O=C(Nc1ccc(F)c(F)c1)C1CCCN1S(=O)(=O)c1ccc(F)cc1 (stereo not given)	Pf growth 48h inconclusive
CC(=O)c1cccc(NC(=O)C(C)OC(=O)CCC2CCCCC2)c1 (stereo not given)	none (no result: Cycloheximide cs, Shiga inhibitor)
CSc1c(CC(=O)Nc2ccccc2)n(C)c2ccccc12	Pf growth 48h 10µM, Pf growth 96h inconclusive
CC1(C)C(=O)OC(c2ccccc2)C2(CCCC2)C1=O (stereo not given)	none (no result: Pf growth 96h)
CC(C)c1nnc(NC(=O)CCS(=O)(=O)c2nc(-c3cccs3)cc(C(F)(F)F)n2)s1	Pf growth 96h 0.74µM
Cc1ccc(-n2nnc3c(=O)n(CC(=O)NCC4CCCO4)cnc32)cc1 (stereo not given)	none (no result: Pf growth 96h)
C=CCn1c(SCC(=O)c2cccs2)nnc1-c1cccc(OC)c1	Cycloheximide cs 18, Shiga inhibitor 37
COc1ccccc1N1CCN(/N=C(\C)c2ccccc2O)CC1	Cycloheximide cs 32.5, Shiga inhibitor 33.7
O=C(Nc1ccccc1-c1nc2ccccc2[nH]1)c1ccc(S(=O)(=O)N2CCCCC2)cc1	Pf growth 48h inconclusive, Pf growth 96h 2.9µM
Cn1nnnc1SCC(=O)NC(=O)c1cccc([N+](=O)[O-])c1	none
COc1cccc(CN(c2ccccc2C(=O)O)S(=O)(=O)c2ccc(C)cc2)c1	none (no result: SARS PLP yeast, Cycloheximide cs, Pf growth 48h, Shiga inhibitor, Pf growth 96h)
CCOc1cc(C=NNC(=O)N(c2ccccc2)c2ccccc2)ccc1O	none (no result: SARS PLP yeast, Cycloheximide cs, Pf growth 48h, Shiga inhibitor, Pf growth 96h)
Clc1ccc(SCc2cn3ccccc3n2)cc1	Cycloheximide cs 37, Shiga inhibitor 54
COc1ccc(/C=C2/SC(=O)N(CCNC(=O)CC(NC(C)=O)c3ccccc3)C2=O)cc1 (stereo not given)	Cycloheximide cs 21, Pf growth 96h inconclusive
N#CC1=C(N)SC(N)=C(C#N)C1c1ccc(C(F)(F)F)cc1	Pf growth 96h 9.3µM (no result: AMA1 RON2 block)
Cc1ccccc1C(=O)N/N=C/c1ccc([N+](=O)[O-])s1	Pf growth 96h 2.08µM (no result: Pf growth 48h)
COc1ccccc1N1CCN(c2ncnc3sc(C(=O)NCC4CCCO4)c(C)c23)CC1 (stereo not given)	Pf growth 96h inconclusive
O=C(Cn1c(=O)c2c(ncn2Cc2ccccc2)n(Cc2ccccc2)c1=O)NC1CC1	Pf growth 48h inconclusive, Pf growth 96h inconclusive
Cc1cccc(-n2ncc3c2CCCC3NC(=O)CCCN2CCCCC2=O)c1C (stereo not given)	Pf growth 96h inconclusive
OC(c1ccc(Cl)c(Cl)c1)c1ncc(-c2ccccc2F)[nH]1 (stereo not given)	none (no result: SARS PLP yeast, Cycloheximide cs, Pf growth 48h, Shiga inhibitor, Pf growth 96h)
Cc1nc(NC(=O)C2CCCC2)sc1Cc1ccc2c(c1)OCO2	Cycloheximide cs 22, Pf growth 48h inconclusive, Pf growth 96h inconclusive, AMA1 RON2 block inconclusive
O=C(CNC(=O)N1CC(=O)Nc2ccccc21)NCc1ccc(F)cc1	none (no result: SARS PLP yeast, Cycloheximide cs, Pf growth 48h, Shiga inhibitor, Pf growth 96h)
Cc1oc(C(C)(C)C)cc1C(=O)Nc1cccc(C(=O)O)c1	Cycloheximide cs 37, Shiga inhibitor 80 (no result: Pf growth 96h)
Cn1c(CCc2nc3ccccc3[nH]2)nnc1SCC#N	Pf growth 48h inconclusive
COc1ccccc1NC(=O)C(=O)c1cn(CC(=O)N2CCOCC2)c2ccccc12	Cycloheximide cs 12, Shiga inhibitor 35
C#CCNc1c2c(nc3ncnn13)CC(C)CC2 (stereo not given)	none
COc1cc(NC(=O)c2sc3ncn(CC(=O)N4CCCCC4)c(=O)c3c2C)cc(OC)c1OC	Pf growth 48h inconclusive
CCCN=CC1=C(O)CC(c2ccccc2)CC1=O (stereo not given)	none
CCOCCn1c(CN2CCN(c3ccc(F)cc3)CC2)nc2c1c(=O)n(C)c(=O)n2C	Pf growth 96h 7.4µM (no result: Pf growth 48h)
Cc1cc(=O)oc2cc(OCC(=O)NCC3CCC(C(=O)O)CC3)ccc12 (stereo not given)	none
CCC(C)n1c(NC(=O)c2ccccc2)c(C#N)c2nc3ccccc3nc21 (stereo not given)	Pf growth 48h 3.7µM, Pf growth 96h 2.9µM
O=C(Nc1cnccc1C(F)(F)F)NC1CCCCC1	none
CC(=O)c1sc(NC(=O)c2ccccc2)nc1-c1ccccc1	Cycloheximide cs 57, Shiga inhibitor 96
O=C(c1ccc(N2CCCCC2)c([N+](=O)[O-])c1)N(c1ccccn1)c1ccccn1	none
CC(C)CNC(=O)c1cccc(NC(=O)COc2cccc([N+](=O)[O-])c2)c1	Pf growth 96h inconclusive
CCOC(=O)C(=CNc1ccc(OC)cc1[N+](=O)[O-])C(=O)OCC	none
CC1(C(=O)NCc2ccc(C(F)(F)F)cc2)CCN1Cc1ccccc1OC(F)F (stereo not given)	none (no result: SARS PLP yeast, Cycloheximide cs, Pf growth 48h, Shiga inhibitor, Pf growth 96h)
Cc1noc(C)c1COc1ccc(C(=O)N2CCCC(C(F)(F)F)C2)cc1 (stereo not given)	none
CC(C)NS(=O)(=O)c1ccc(NC(=O)C(C)OC(=O)C2CCC2)cc1 (stereo not given)	none (no result: Cycloheximide cs, Shiga inhibitor)
O=C(c1ccco1)N1CCN(C2CN(Cc3cn(Cc4ccccc4C(F)(F)F)nn3)S(=O)(=O)C2)CC1 (stereo not given)	none (no result: SARS PLP yeast, Cycloheximide cs, Pf growth 48h, Shiga inhibitor, Pf growth 96h)
CCOC(=O)c1[nH]c2ccc(OCC)cc2c1CCCN1C(=O)c2ccccc2C1=O	Pf growth 48h inconclusive, Pf growth 96h inconclusive
CCOC(=O)C1CCCN(C(=O)c2ccc3c(c2)NC(=O)C(N2CCOCC2)S3)C1 (stereo not given)	Pf growth 48h 8.3µM, Pf growth 96h inconclusive
C/C(=N\NC(=O)c1nn(C)c(C)c1Br)c1ccc(NC(=O)c2ccc(C)s2)cc1	Cycloheximide cs 45.1, Shiga inhibitor 64.5
CCN(CC)c1ccc(/C=N/NC(=O)Nc2ccccc2)cc1	Cycloheximide cs 34.7, Shiga inhibitor 71.2, AMA1 RON2 block inconclusive
CCCCC1(C)NC(=O)c2c(C)sc(C(=O)OCC)c2N1 (stereo not given)	Pf growth 48h inconclusive, Pf growth 96h 8.3µM
NS(=O)(=O)c1cccc(NC(=O)/C=C/c2cccs2)c1	Cycloheximide cs 30.0, Shiga inhibitor 48.3
COCCn1c(SCC(=O)Nc2ccc(F)cc2F)nc2c([nH]c3ccccc32)c1=O	none
COCCN(Cc1ccccc1)C(=O)c1cc(-c2ccc(OC)c(OC)c2)nc2ccccc12	Pf growth 48h 9.28µM, Pf growth 96h inconclusive
CCC1(CC)NC(=O)N(CC(=O)Nc2sc3c(c2C(N)=O)CCC3)C1=O	none
Cc1ccc(-c2nnn(CC(=O)N(CC3CCCO3)C(C(=O)NC(C)(C)C)c3ccc(F)cc3)n2)o1 (stereo not given)	Pf growth 48h 10µM, Pf growth 96h 12µM

Assay outcomes deposited in PubChem by National Center for Advancing Translational Sciences (NCATS).
